Measurements taken from PubChem BioAssay (EPA / NIEHS).
Active and inactive are the calls of the source. How the source made its calls: active means hit-call score of the fitted dose curve at least 0.9, where 1 is the maximum; inactive means score below 0.9.

Columns and labels:
[1] = ATG_CRE_CIS: Attagene CIS-FACTORIAL HepG2 Assay for human cAMP Responsive Element (CRE) binding protein 3 (AID 2282926); settings: HepG2 CRE cis-reporter, Attagene multiplexed mRNA; actives raise or lower the signal
Method in brief: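 We dosed HepG2 cells bearing multiple cis-promoter reporter units for 24 h and measured reporter mRNA by RT-PCR with capillary electrophoresis detection. Bidirectional concentration-response fitting used DMSO as negative control.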

[2] = target: CCAAT/enhancer-binding protein beta (Homo sapiens) (UniProt P17676); assay: ATG_C_EBP_CIS: Attagene CIS-FACTORIAL HepG2 Assay for human CCAAT/Enhancer Binding Protein (C/EBP) beta (AID 2282927); settings: HepG2 Attagene cis-factorial transcription factor reporter; actives raise or lower the signal
Method in brief: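 HepG2, transient MRTU transfection, 24 h treatment. RT-PCR plus CE fluorescence; DMSO negative control, bidirectional fit.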

[3] = ATG_CMV_CIS: Attagene CIS-FACTORIAL HepG2 Assay for human CMV (Internal Marker) (AID 2282928); settings: HepG2 CMV promoter reporter, transcription factor profiling; actives raise or lower the signal;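 further: endpoint acts as a background internal control marker rather than a target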
Method in brief: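 CMV internal-marker background readout in transiently transfected HepG2 cells bearing cis-regulated reporter units. Reporter mRNA is measured 24 h after dosing by RT-PCR and capillary electrophoresis, with bidirectional fitting against DMSO.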

[4] = ATG_DR4_LXR_CIS: Attagene CIS-FACTORIAL HepG2 Assay for human Liver X Receptor (LXR), DR4 submotif (AID 2282929); settings: HepG2 Attagene DR4 cis-reporter, mRNA transcription; actives raise or lower the signal
Method in brief: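 Readout: reporter transcript fluorescence after RT-PCR and capillary electrophoresis, fitted bidirectionally against DMSO controls. Human HepG2 liver cells carried transiently transfected multiplexed reporter constructs; endogenous transcription factor activity measured 24 h post-dosing.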

[5] = target: Aryl hydrocarbon receptor (Homo sapiens) (UniProt P35869); assay: ATG_Ahr_CIS: Attagene CIS-FACTORIAL HepG2 Assay for human Aryl Hydrocarbon Receptor (Ahr) (AID 2282930); settings: HepG2 AhR cis-factorial reporter transcription; actives raise or lower the signal
Method in brief: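 Endogenous factor activity is tracked through cis-promoter reporter units transfected into HepG2 cells. Transcript levels at 24 h are read by fluorescent RT-PCR and capillary electrophoresis, with activity in either direction scored relative to DMSO.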

[6] = ATG_AP_1_CIS: Attagene CIS-FACTORIAL HepG2 Assay for human Activator Protein 1 (AP-1) (AID 2282931); settings: HepG2 Attagene cis-factorial AP-1 reporter mRNA; actives raise or lower the signal
Method in brief: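 Reporter transcripts were measured 24 h after dosing by RT-PCR and capillary electrophoresis of fluorescent fragments. Cells: HepG2 carrying transfected cis-regulated reporter constructs reading endogenous factor activity. Gain or loss fitted against DMSO.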

[7] = ATG_AP_2_CIS: Attagene CIS-FACTORIAL HepG2 Assay for human Activator Protein 2 (AP-2) (AID 2282932); settings: HepG2 AP-2 cis-reporter, Attagene transcription factor profiling; actives raise or lower the signal
Method in brief: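 Multiplexed mRNA reporter assay in HepG2: cis-regulated units report endogenous factor activity after 24 h treatment. Fluorescence from capillary electrophoresis of RT-PCR products gives the signal, with DMSO as baseline.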

[8] = ATG_BRE_CIS: Attagene CIS-FACTORIAL HepG2 Assay for human Bone Morphogenetic Protein (BMP) Response Element (BRE) (AID 2282933); settings: HepG2 BMP response element reporter, Attagene transcription factor profiling; actives raise or lower the signal
Method in brief: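 Read-out: reporter mRNA induction quantified by RT-PCR and capillary electrophoresis after 24 h chemical exposure of transfected HepG2 cells. Endogenous factor activity on the BMP response element; gain or loss fitted against DMSO baseline.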

[9] = target: Retinoic acid receptor alpha (Homo sapiens) (UniProt P10276); assay: ATG_DR5_RAR_CIS: Attagene CIS-FACTORIAL HepG2 Assay for human Retinoic Acid Receptor Alpha (RARE), DR5 submotif (AID 2282934); settings: HepG2 Attagene cis-factorial RARE DR5 reporter, mRNA; actives raise or lower the signal;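 on AC50: reporter responds to endogenous RAR alpha beta and gamma in HepG2 not RARA alone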
Method in brief: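 After 24 h of chemical exposure, transiently transfected HepG2 cells were lysed for total RNA; the DR5-regulated reporter transcript was quantified via RT-PCR and capillary electrophoresis, with activity fitted bidirectionally against DMSO.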

[10] = target: Transcription factor E2F1 (Homo sapiens) (UniProt Q01094); assay: ATG_E2F_CIS: Attagene CIS-FACTORIAL HepG2 Assay for human E2F Transcription Factor 1 (AID 2282935); settings: HepG2 Attagene cis-reporter, E2F reporter RNA transcripts; actives raise or lower the signal
Method in brief: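 Measures reporter transcript levels via RT-PCR with capillary electrophoresis detection in HepG2 cells harboring cis-regulated reporter units; 24 h post-dose; bidirectional curve fitting with DMSO as baseline.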

[11] = ATG_E_Box_CIS: Attagene CIS-FACTORIAL HepG2 Assay for human Enhancer Box (E-box) (AID 2282936); settings: HepG2 E-box cis-reporter transcription, actives raise or lower the signal
Method in brief: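 First, HepG2 cells receive multiple cis-regulated reporter constructs by transient transfection. Next, chemicals are applied for 24 h. Finally, reporter mRNA is quantified via RT-PCR and capillary electrophoresis, with DMSO as baseline.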

[12] = ATG_M_61_CIS: Attagene CIS-FACTORIAL HepG2 Assay for M61 Transcription Factor (Internal Marker) (AID 2282937); settings: HepG2 Attagene CIS-FACTORIAL M61 internal marker reporter; actives raise or lower the signal
Method in brief: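 Readout: fluorescent reporter mRNA fragments resolved by capillary electrophoresis after RT-PCR. Transiently transfected human HepG2 cells carried MRTU constructs reporting endogenous TF activity; 24 h chemical exposure; gain or loss of signal fitted relative to DMSO.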

[13] = ATG_M_19_CIS: Attagene CIS-FACTORIAL HepG2 Assay for M19 Transcription Factor (Internal Marker) (AID 2282939); settings: HepG2 Attagene CIS-FACTORIAL M19 internal marker reporter; actives raise or lower the signal
Method in brief: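 Readout: fluorescent reporter-transcript fragments by capillary electrophoresis after RT-PCR. Human HepG2 liver cells carried transfected MRTU constructs reporting endogenous transcription-factor activity; exposure 24 h. Gain or loss of signal fitted relative to DMSO.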

[14] = ATG_Ets_CIS: Attagene CIS-FACTORIAL HepG2 Assay for human Erythroblast Transformation Specific (ETS) (AID 2282941); settings: HepG2 ETS cis-reporter transcription, actives raise or lower the signal
Method in brief: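 HepG2 cells transfected with multiple cis-regulated reporter units measuring endogenous ETS-driven transcription, 24 h after dosing. Reporter mRNA quantified by RT-PCR with capillary electrophoresis; bidirectional fit relative to DMSO.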

[15] = target: Hepatocyte nuclear factor 3-beta (Homo sapiens) (UniProt Q9Y261); assay: ATG_FoxA2_CIS: Attagene CIS-FACTORIAL HepG2 Assay for human Forkhead box A2 (FOXA2) (AID 2282942); settings: HepG2 cis-reporter transcription factor activity, 24 h; actives raise or lower the signal
Method in brief: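 Readout: fluorescent reporter transcripts resolved by capillary electrophoresis after RT-PCR. Transiently transfected HepG2, 24 h compound exposure, endogenous TF activity at cis promoter elements. Gain or loss of signal fitted relative to DMSO.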

[16] = ATG_FoxO_CIS: Attagene CIS-FACTORIAL HepG2 Assay for human Forkhead box O (FoxO) (AID 2282943); settings: HepG2 Attagene cis-reporter, FoxO element, mRNA; actives raise or lower the signal
Method in brief: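 Transfected HepG2 reporter cells exposed to test chemical for 24 h; reporter RNA measured by reverse transcription, PCR and fluorescent capillary electrophoresis; curves fitted for increases and decreases against DMSO.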

[17] = ATG_GATA_CIS: Attagene CIS-FACTORIAL HepG2 Assay for human GATA Binding Protein (AID 2282944); settings: HepG2 GATA cis-element reporter, Attagene multiplex mRNA; actives raise or lower the signal
Method in brief: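 Read-out: fluorescent reporter mRNA fragments resolved by capillary electrophoresis after RT-PCR. Human liver HepG2 cells carried transiently transfected cis-regulated reporter constructs; chemicals incubated 24 h; gain or loss of signal fitted relative to DMSO.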

[18] = ATG_GLI_CIS: Attagene CIS-FACTORIAL HepG2 Assay for human Zinc Finger Protein GLI1 (AID 2282945); settings: HepG2, Attagene cis-factorial reporter mRNA, GLI element; actives raise or lower the signal
Method in brief: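 Transiently transfected HepG2 cells report endogenous transcription factor activity via cis-element-driven reporter units. After 24 h compound exposure, reporter mRNA was measured by RT-PCR with capillary electrophoresis; bidirectional fitting against DMSO baseline.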

[19] = ATG_EGR_CIS: Attagene CIS-FACTORIAL HepG2 Assay for human Early Growth Response 1 (EGR1) (AID 2282938); settings: HepG2 Attagene CIS-FACTORIAL EGR reporter mRNA; actives raise or lower the signal
Method in brief: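 Read-out: fluorescent reporter-mRNA fragments resolved by capillary electrophoresis after RT-PCR, 24 h post-dose in transiently transfected HepG2. Endogenous transcription-factor activity reported via cis-element-regulated reporter units; gain or loss fitted relative to DMSO.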

Measured: AC50

Hepatocyte nuclear factor 3-beta (Homo sapiens), sequence (Q9Y261 whole entry, looked up): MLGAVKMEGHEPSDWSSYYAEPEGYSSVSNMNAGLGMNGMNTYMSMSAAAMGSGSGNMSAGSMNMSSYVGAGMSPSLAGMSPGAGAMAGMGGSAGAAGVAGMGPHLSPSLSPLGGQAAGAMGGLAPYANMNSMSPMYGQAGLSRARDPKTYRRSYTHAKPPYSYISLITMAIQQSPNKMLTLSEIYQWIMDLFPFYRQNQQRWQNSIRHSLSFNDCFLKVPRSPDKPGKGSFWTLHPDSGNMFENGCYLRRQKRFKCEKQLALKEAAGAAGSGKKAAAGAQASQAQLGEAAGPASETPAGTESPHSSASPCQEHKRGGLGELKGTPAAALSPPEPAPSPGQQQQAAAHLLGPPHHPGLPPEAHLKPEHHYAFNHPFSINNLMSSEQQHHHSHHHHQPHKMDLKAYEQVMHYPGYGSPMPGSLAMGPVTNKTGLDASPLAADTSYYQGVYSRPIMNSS
Retinoic acid receptor alpha (Homo sapiens), sequence (P10276 whole entry, looked up): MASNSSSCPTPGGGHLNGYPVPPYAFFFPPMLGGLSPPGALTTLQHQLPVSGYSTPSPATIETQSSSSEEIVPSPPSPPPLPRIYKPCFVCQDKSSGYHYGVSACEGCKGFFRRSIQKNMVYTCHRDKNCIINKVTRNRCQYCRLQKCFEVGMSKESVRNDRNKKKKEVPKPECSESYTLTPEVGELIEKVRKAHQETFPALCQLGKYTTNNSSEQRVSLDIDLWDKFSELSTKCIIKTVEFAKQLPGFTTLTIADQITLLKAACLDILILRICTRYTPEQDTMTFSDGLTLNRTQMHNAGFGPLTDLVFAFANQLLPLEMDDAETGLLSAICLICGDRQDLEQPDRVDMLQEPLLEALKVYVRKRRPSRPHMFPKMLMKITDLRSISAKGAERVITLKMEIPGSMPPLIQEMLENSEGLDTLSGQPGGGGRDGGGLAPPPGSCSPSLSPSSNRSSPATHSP
Transcription factor E2F1 (Homo sapiens), sequence (Q01094 whole entry, looked up): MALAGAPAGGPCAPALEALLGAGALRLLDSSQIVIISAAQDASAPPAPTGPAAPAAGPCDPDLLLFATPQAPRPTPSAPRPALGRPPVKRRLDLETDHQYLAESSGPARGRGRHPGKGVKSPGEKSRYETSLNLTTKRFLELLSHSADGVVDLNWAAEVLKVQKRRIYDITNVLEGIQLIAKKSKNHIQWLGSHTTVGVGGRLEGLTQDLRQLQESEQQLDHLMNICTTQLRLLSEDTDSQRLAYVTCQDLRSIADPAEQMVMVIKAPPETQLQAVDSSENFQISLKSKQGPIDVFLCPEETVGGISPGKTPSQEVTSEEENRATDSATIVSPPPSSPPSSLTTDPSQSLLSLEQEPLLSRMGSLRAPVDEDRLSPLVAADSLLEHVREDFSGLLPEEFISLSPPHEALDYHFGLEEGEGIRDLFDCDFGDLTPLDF
CCAAT/enhancer-binding protein beta (Homo sapiens), sequence (P17676 whole entry, looked up): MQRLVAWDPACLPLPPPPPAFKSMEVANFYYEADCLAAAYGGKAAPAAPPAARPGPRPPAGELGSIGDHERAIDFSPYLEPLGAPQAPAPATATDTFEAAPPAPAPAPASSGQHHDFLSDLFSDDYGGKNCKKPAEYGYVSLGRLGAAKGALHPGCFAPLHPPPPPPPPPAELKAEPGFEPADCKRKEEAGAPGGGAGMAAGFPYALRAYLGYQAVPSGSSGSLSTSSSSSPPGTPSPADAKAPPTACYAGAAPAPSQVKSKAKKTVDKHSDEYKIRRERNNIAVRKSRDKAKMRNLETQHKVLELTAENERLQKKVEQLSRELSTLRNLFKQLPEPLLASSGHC
Aryl hydrocarbon receptor (Homo sapiens), sequence (P35869 whole entry, looked up): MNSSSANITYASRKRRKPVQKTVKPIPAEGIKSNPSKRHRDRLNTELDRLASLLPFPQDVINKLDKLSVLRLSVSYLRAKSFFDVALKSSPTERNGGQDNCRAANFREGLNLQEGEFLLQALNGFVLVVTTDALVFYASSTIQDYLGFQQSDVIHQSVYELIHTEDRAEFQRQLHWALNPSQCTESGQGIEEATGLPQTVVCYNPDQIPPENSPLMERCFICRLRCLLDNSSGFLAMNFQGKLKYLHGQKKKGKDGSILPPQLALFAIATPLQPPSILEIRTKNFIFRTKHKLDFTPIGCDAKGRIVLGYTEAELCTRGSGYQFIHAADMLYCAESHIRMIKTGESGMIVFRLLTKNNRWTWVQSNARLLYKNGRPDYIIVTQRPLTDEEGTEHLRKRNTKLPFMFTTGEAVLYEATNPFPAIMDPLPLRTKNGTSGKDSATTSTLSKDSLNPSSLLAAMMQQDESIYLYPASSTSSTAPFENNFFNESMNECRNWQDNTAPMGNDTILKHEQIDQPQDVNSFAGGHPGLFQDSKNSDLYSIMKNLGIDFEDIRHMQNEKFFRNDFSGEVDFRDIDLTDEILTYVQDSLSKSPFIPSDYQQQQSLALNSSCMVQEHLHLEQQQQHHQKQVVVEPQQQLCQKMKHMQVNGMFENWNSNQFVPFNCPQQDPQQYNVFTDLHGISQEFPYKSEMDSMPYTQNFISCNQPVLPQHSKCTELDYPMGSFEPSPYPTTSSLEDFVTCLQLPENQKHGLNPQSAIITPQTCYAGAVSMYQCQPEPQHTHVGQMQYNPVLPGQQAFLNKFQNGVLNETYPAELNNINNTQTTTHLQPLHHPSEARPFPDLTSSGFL

[Ca+2]
inactive: [1] | [2] | [3] | [4] | [5] | [6] | [7] | [8] | [9] | [10] | [11] | [12] | [13] | [14] | [15] | [16] | [17] | [18]

CCCCCCCCCCN
inactive: [1] | [2] | [3] | [4] | [5] | [6] | [7] | [8] | [9] | [10] | [11] | [19] | [13] | [14] | [15] | [16] | [17] | [18]

Cc1ccc(C=O)s1
inactive: [1] | [2] | [3] | [4] | [5] | [6] | [7] | [8] | [9] | [10] | [11] | [12] | [19] | [13] | [15] | [16] | [17] | [18]

CCCCCCCCCCCCCCCCCC(=O)OCC(CC)CCCC (centres undefined)
inactive: [1] | [2] | [3] | [4] | [5] | [6] | [7] | [8] | [9] | [10] | [11] | [12] | [19] | [13] | [14] | [15] | [16] | [17] | [18]

Fc1c(F)c(F)c(Br)c(F)c1F
inactive: [1] | [2] | [3] | [4] | [5] | [6] | [7] | [8] | [9] | [10] | [11] | [12] | [19] | [13] | [14] | [15] | [16] | [17] | [18]

CO[Si](CCCn1c(=O)n(CCC[Si](OC)(OC)OC)c(=O)n(CCC[Si](OC)(OC)OC)c1=O)(OC)OC
inactive: [1] | [2] | [3] | [4] | [5] | [6] | [7] | [8] | [9] | [10] | [11] | [19] | [13] | [14] | [15] | [16] | [17] | [18]

CC(C)C[C@H]1C(=O)N2CCC[C@H]2[C@]2(O)O[C@](NC(=O)[C@@H]3C=C4c5cccc6[nH]c(Br)c(c56)C[C@H]4N(C)C3)(C(C)C)C(=O)N12
inactive: [1] | [2] | [3] | [5] | [6] | [7] | [8] | [9] | [10] | [11] | [12] | [13] | [14] | [15] | [16] | [17] | [18]
active: [4] 7.76 µM | [19] 1.65 µM

COc1ccc(NC(=O)CC(C)=O)cc1
inactive: [1] | [2] | [3] | [4] | [5] | [6] | [7] | [8] | [9] | [10] | [11] | [12] | [19] | [13] | [14] | [15] | [16] | [17] | [18]

C=C[C@@H](C)CCC=C(C)C
inactive: [1] | [2] | [3] | [4] | [5] | [6] | [7] | [8] | [9] | [10] | [11] | [12] | [13] | [14] | [15] | [16] | [17] | [18]

CSc1nc(NC2CC2)nc(NC(C)(C)C)n1
active: [3] 60.5 µM | [6] 47.5 µM
inactive: [1] | [2] | [4] | [5] | [7] | [8] | [9] | [10] | [11] | [12] | [13] | [14] | [15] | [16] | [17] | [18]

CC(C)=CCCC(C)=CCCC(C)=CCO
inactive: [1] | [2] | [3] | [4] | [5] | [6] | [7] | [8] | [9] | [10] | [11] | [12] | [19] | [13] | [14] | [15] | [16] | [17] | [18]

CCCCCC(CO)CCC (centres undefined)
inactive: [1] | [2] | [3] | [4] | [5] | [6] | [7] | [8] | [9] | [10] | [11] | [12] | [19] | [13] | [14] | [15] | [16] | [17] | [18]

Cc1cccc(Nc2ccccc2C(=O)O)c1C
inactive: [1] | [2] | [3] | [4] | [5] | [6] | [7] | [8] | [9] | [10] | [11] | [12] | [19] | [13] | [14] | [16] | [17] | [18]

O=C1CCCCCCCCCCCCCCO1
inactive: [2] | [7] | [8] | [10] | [11] | [12] | [19] | [13] | [14] | [15] | [16] | [17] | [18]
active: [1] 120 µM | [3] 100 µM | [4] 181 µM | [5] 145 µM | [6] 46.2 µM | [9] 100 µM
